Laboratory results taken from publication PMC7862700, “An all-to-all approach to the identification of sequence-specific readers for epigenetic DNA modifications on cytosine”.

How the values were obtained:
Assay in all cases: DAPPL (digital affinity profiling via proximity ligation, sequencing); 10 mM Tris-HCl pH 7.5, 50 mM NaCl, 1 mM DTT, 4% glycerol, room temperature, 30 min; GST-TFs on glutathione beads, 16-mer random dsDNA library, 0.1% formaldehyde crosslink after washing; high values mean tight binding
FEV = target: T1, FEV (Homo sapiens, UniProt Q99581 1-238); details: protein: recombinant; tags: N-terminal GST; dsDNA, one strand shown
T1 sequence: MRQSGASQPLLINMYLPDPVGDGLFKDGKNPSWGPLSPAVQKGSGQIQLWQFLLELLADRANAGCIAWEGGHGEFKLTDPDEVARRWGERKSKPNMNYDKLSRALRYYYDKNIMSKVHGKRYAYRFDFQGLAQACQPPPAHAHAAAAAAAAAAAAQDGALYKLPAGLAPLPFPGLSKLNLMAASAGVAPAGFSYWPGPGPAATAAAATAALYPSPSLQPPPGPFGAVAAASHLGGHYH
Summary of the method: (§1)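 In yeast, human transcription factors were expressed with a GST fusion, then pulled down on glutathione beads and given DNA barcodes. Pooled with a tag-only sample, they were exposed to 200 nmole of a 16-mer random double-stranded DNA library (Tris/NaCl/DTT/glycerol buffer, room temperature, 30 min), washed, crosslinked with 0.1% formaldehyde, proximity-ligated using BsaI/T4 ligase for 1 h at 37 °C, PCR-amplified and read on an Illumina NextSeq500. Each hexamer's frequency of reads for a factor, divided by the matching frequency for the tag-only sample, gives the binding signal.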

ETV5 = ETV5 (Homo sapiens, UniProt P41161 1-510); details: protein: recombinant; tags: N-terminal GST; dsDNA, one strand shown
Chain of ETV5 (P41161 whole entry): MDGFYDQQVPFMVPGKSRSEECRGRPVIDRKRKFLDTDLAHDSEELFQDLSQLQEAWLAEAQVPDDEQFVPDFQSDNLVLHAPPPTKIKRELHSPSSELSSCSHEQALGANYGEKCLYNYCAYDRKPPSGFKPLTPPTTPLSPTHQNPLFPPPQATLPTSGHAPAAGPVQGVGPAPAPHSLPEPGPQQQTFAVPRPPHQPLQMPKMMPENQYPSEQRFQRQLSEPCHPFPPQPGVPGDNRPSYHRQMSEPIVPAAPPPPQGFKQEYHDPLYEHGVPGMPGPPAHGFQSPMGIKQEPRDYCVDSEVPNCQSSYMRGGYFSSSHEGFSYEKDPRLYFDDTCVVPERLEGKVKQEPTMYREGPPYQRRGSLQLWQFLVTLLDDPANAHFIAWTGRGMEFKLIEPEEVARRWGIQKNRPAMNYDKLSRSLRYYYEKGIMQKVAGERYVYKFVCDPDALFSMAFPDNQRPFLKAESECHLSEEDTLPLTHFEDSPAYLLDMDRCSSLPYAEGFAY
Summary of the method: as §1

HSF1 = HSF1 (Homo sapiens, UniProt Q00613 1-529); details: protein: recombinant; tags: N-terminal GST; chain copies: 3; dsDNA, one strand shown
Chain of HSF1 (Q00613 whole entry): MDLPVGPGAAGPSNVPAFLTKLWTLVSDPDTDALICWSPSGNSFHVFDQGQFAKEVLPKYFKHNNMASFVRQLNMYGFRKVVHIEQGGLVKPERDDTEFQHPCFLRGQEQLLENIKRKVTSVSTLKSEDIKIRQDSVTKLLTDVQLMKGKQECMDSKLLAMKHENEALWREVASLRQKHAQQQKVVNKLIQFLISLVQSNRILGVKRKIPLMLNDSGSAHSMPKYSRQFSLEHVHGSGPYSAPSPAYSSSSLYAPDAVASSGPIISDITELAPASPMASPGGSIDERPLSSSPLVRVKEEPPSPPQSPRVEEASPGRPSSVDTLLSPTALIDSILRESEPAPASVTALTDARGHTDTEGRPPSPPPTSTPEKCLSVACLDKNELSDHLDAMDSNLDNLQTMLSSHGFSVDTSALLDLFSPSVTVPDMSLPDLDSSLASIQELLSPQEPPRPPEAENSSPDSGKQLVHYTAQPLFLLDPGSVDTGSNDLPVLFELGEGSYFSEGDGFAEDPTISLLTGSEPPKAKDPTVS
Summary of the method: as §1

SPIC = target: T2, SPIC (Homo sapiens, UniProt Q8N5J4 1-248); details: protein: recombinant; tags: N-terminal GST; dsDNA, one strand shown
T2 sequence: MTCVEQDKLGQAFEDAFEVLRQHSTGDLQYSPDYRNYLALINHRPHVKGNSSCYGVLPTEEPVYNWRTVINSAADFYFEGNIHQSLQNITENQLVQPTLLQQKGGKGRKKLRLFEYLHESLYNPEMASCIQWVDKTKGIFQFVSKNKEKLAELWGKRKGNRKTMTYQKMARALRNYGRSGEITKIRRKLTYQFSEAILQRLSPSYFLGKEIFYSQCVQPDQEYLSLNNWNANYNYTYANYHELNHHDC
Summary of the method: as §1

ELF4 = ELF4 (Homo sapiens, UniProt Q99607 1-663); details: protein: recombinant; tags: N-terminal GST; dsDNA, one strand shown
Chain of ELF4 (Q99607 whole entry): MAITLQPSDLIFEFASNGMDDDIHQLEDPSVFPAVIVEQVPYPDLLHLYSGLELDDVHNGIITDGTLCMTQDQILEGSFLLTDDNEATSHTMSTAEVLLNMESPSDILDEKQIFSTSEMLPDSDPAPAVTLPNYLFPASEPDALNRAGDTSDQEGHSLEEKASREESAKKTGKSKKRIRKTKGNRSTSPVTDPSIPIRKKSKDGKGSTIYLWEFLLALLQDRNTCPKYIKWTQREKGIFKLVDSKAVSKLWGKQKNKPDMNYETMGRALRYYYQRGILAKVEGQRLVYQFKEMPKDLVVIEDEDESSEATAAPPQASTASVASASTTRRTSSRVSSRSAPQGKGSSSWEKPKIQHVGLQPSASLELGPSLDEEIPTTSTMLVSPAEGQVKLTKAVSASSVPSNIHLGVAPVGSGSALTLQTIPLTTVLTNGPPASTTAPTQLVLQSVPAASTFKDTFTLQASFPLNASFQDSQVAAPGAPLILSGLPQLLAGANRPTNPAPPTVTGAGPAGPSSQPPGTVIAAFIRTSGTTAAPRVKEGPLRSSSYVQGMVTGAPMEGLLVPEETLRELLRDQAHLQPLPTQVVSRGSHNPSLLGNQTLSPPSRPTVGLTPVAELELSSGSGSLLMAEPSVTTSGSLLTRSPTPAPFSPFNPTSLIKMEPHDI
Summary of the method: as §1

ELK4 = target: T3, ELK4 (Homo sapiens, UniProt P28324-2 1-405); details: protein: recombinant; tags: N-terminal GST; dsDNA, one strand shown
T3 sequence: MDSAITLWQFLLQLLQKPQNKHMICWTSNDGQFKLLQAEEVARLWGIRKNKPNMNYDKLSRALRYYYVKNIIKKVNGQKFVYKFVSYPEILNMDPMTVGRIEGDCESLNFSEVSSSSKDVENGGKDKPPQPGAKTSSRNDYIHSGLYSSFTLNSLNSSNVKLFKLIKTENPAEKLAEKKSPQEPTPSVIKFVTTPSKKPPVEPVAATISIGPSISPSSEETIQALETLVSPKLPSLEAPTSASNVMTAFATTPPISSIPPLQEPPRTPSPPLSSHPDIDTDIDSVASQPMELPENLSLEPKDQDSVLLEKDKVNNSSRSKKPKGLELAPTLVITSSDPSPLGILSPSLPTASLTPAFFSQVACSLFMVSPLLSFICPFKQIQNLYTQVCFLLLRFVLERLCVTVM
Summary of the method: as §1

ETV2 = target: T4, ETV2 (Homo sapiens, UniProt O00321 1-342); details: protein: recombinant; tags: N-terminal GST; dsDNA, one strand shown
T4 sequence: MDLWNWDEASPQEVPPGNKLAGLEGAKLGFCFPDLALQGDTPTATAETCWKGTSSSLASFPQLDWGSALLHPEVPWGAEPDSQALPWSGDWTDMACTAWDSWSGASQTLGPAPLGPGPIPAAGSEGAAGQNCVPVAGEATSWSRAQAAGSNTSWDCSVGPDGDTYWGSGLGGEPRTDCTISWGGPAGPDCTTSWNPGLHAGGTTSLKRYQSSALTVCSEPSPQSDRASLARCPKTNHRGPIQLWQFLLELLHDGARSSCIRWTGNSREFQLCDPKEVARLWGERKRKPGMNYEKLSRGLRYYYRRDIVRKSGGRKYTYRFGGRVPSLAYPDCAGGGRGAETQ
Summary of the method: as §1

ELF3 = target: T5, ELF3 (Homo sapiens, UniProt P78545 1-371); details: protein: recombinant; tags: N-terminal GST; dsDNA, one strand shown
T5 sequence: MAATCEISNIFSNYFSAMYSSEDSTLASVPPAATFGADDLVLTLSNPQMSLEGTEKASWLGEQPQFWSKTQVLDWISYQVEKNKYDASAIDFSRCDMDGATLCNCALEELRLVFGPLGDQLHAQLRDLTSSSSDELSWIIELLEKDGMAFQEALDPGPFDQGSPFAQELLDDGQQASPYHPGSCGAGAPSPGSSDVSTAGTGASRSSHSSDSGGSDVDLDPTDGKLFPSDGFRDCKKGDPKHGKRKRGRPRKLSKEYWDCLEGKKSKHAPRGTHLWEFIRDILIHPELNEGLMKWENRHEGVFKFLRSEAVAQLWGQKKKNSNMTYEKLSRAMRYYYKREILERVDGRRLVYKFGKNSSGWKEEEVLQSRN
Summary of the method: as §1

CRX = CRX (Homo sapiens, UniProt O43186 1-299); details: protein: recombinant; tags: N-terminal GST; dsDNA, one strand shown
Chain of CRX (O43186 whole entry): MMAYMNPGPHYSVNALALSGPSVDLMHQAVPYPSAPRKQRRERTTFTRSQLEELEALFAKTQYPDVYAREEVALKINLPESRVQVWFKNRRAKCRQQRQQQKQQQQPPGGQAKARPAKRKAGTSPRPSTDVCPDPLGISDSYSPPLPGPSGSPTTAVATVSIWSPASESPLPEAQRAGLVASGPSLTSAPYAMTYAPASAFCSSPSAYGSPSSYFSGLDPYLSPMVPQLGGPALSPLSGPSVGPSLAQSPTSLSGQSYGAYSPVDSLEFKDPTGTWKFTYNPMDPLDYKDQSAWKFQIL
Summary of the method: as §1

ETV1 = ETV1 (Homo sapiens, UniProt P50549 1-477); details: protein: recombinant; tags: N-terminal GST; dsDNA, one strand shown
Chain of ETV1 (P50549 whole entry): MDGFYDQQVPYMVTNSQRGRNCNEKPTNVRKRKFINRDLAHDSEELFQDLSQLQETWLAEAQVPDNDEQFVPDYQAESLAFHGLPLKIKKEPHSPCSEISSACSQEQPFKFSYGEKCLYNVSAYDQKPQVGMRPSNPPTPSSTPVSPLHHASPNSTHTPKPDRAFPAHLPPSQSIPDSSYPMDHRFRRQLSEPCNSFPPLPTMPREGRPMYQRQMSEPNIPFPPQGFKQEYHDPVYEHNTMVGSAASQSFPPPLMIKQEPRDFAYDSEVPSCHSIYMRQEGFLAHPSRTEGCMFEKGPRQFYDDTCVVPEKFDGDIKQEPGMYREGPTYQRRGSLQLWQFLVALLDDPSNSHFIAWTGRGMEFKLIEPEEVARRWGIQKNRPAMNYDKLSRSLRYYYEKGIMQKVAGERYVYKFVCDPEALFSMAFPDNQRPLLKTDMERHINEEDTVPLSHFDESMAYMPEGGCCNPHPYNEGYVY
Summary of the method: as §1

ERF = target: T6, ERF (Homo sapiens, UniProt P50548 1-548); details: protein: recombinant; tags: N-terminal GST; dsDNA, one strand shown
T6 sequence: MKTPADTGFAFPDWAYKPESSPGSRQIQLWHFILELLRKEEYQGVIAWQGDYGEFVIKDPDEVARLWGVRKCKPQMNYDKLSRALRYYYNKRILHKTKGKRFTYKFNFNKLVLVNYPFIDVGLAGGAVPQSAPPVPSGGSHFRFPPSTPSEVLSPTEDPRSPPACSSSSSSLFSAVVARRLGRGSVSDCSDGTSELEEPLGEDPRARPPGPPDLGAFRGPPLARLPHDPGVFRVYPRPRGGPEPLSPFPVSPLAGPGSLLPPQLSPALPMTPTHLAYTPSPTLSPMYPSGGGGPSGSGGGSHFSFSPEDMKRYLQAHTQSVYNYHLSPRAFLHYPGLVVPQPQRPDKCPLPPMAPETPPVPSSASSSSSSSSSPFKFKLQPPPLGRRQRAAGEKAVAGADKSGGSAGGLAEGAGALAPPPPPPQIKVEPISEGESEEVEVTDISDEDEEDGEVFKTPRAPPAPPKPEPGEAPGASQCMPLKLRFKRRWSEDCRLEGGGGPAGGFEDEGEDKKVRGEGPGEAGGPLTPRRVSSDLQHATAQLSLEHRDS
Summary of the method: as §1

ETV3L = target: T7, ETV3L (Homo sapiens, UniProt Q6ZN32 1-361); details: protein: recombinant; tags: N-terminal GST; dsDNA, one strand shown
T7 sequence: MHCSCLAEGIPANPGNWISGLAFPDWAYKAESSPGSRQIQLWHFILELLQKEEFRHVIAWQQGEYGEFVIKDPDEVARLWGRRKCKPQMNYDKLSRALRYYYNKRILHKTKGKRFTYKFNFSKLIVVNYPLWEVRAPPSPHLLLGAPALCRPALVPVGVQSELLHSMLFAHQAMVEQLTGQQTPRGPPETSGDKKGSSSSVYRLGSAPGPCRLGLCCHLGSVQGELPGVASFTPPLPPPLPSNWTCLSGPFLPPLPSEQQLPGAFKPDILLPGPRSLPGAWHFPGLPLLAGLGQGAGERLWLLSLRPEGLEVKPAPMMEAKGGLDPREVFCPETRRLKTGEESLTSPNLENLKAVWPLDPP
Summary of the method: as §1

ETS2 = target: T8, ETS2 (Homo sapiens, UniProt P15036 1-469); details: protein: recombinant; tags: N-terminal GST; dsDNA, one strand shown
T8 sequence: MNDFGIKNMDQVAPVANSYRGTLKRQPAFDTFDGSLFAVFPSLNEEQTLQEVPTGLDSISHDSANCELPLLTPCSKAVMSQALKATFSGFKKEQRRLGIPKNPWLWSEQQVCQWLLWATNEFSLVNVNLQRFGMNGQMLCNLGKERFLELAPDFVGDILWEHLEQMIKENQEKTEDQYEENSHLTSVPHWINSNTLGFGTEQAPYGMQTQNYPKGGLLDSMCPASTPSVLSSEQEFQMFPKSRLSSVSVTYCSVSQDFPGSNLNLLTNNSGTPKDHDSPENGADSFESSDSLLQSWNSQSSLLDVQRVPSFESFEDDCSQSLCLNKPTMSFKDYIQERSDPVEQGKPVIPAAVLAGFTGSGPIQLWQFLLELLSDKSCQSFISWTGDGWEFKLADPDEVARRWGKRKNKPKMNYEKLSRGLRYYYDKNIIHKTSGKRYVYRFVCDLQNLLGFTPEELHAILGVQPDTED
Summary of the method: as §1

SPDEF = target: T9, SPDEF (Homo sapiens, UniProt O95238 1-335); details: protein: recombinant; tags: N-terminal GST; dsDNA, one strand shown
T9 sequence: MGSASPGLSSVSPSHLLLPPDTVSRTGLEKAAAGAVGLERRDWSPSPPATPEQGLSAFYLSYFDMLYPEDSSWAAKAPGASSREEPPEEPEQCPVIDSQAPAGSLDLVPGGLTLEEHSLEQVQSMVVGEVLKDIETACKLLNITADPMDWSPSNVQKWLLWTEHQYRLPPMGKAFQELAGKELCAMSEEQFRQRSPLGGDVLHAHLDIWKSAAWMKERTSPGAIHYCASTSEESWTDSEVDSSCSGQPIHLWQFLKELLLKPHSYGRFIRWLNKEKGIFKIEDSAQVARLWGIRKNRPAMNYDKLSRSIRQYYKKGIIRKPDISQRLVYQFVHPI
Summary of the method: as §1

ETV7 = target: T10, ETV7 (Homo sapiens, UniProt Q9Y603 1-341); details: protein: recombinant; tags: N-terminal GST; dsDNA, one strand shown
T10 sequence: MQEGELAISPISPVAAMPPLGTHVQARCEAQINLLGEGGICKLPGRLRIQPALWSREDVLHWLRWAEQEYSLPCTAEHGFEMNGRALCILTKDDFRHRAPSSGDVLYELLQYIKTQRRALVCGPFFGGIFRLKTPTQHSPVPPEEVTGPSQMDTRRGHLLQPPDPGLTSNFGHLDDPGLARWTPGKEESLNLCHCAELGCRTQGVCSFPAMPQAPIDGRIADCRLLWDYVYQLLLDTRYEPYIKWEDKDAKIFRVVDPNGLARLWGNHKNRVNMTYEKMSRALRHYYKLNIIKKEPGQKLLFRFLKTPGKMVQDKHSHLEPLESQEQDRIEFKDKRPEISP
Summary of the method: as §1

ELF5 = target: T11, ELF5 (Homo sapiens, UniProt Q9UKW6-2 1-255); details: protein: recombinant; tags: N-terminal GST; dsDNA, one strand shown
T11 sequence: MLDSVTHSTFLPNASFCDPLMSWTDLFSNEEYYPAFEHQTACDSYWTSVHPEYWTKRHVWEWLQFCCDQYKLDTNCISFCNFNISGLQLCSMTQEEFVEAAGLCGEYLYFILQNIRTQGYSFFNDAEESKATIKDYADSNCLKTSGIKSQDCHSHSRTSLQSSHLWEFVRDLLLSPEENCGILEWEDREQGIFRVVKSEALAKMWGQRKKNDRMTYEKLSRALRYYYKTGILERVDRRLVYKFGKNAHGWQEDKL
Summary of the method: as §1

ETV3 = target: T12, ETV3 (Homo sapiens, UniProt P41162-2 1-143); details: protein: recombinant; tags: N-terminal GST; dsDNA, one strand shown
T12 sequence: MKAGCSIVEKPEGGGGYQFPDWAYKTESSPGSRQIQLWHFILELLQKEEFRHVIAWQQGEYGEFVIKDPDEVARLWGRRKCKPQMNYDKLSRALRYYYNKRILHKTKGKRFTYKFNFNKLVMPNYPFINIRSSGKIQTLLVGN
Summary of the method: as §1

ETV6 = ETV6 (Homo sapiens, UniProt P41212 1-452); details: protein: recombinant; tags: N-terminal GST; dsDNA, one strand shown
Chain of ETV6 (P41212 whole entry): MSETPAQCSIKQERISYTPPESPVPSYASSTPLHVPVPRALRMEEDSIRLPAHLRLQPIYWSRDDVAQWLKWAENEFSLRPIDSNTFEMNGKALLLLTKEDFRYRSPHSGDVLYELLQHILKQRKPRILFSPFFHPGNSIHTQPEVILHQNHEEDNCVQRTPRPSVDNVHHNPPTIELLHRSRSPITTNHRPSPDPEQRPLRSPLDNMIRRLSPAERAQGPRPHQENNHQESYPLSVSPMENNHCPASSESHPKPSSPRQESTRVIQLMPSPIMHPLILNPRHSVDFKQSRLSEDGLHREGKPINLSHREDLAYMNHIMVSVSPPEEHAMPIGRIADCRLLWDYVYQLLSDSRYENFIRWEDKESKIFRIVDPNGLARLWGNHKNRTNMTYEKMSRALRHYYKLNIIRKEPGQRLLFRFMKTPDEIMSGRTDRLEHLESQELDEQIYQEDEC
Summary of the method: as §1

TTTCTG was tested, and the binding signal (FEV) was 1.32 fold enrichment (6-mer frequency, TF over GST control), the binding signal (ETV5) was 1.31 fold enrichment (6-mer frequency, TF over GST control) and the binding signal (HSF1) was 2.33 fold enrichment (6-mer frequency, TF over GST control). The binding signal (SPIC) was 1.3 fold enrichment (6-mer frequency, TF over GST control), the binding signal (ELF4) was 1.39 fold enrichment (6-mer frequency, TF over GST control) and the binding signal (ELK4) was 1.52 fold enrichment (6-mer frequency, TF over GST control). The binding signal (ETV2) was 1.36 fold enrichment (6-mer frequency, TF over GST control), the binding signal (ELF3) was 1.44 fold enrichment (6-mer frequency, TF over GST control) and the binding signal (CRX) was 1.45 fold enrichment (6-mer frequency, TF over GST control). The binding signal (ETV1) was 1.3 fold enrichment (6-mer frequency, TF over GST control), the binding signal (ERF) was 1.44 fold enrichment (6-mer frequency, TF over GST control) and the binding signal (ETV3L) was 1.29 fold enrichment (6-mer frequency, TF over GST control). The binding signal (ETS2) was 1.37 fold enrichment (6-mer frequency, TF over GST control), the binding signal (SPDEF) was 1.46 fold enrichment (6-mer frequency, TF over GST control) and the binding signal (ETV7) was 1.39 fold enrichment (6-mer frequency, TF over GST control). The binding signal (ELF5) was 1.42 fold enrichment (6-mer frequency, TF over GST control), the binding signal (ETV3) was 1.3 fold enrichment (6-mer frequency, TF over GST control) and the binding signal (ETV6) was 1.46 fold enrichment (6-mer frequency, TF over GST control).
